Reference: PubChem BioAssay (NCI)
This is part of a sample that, as a whole, favours compounds with a hit. Of some 79,000 tested, about 15% had one in any assay. Active and inactive are the calls of the source. Cut-off read from the data, not from the text of the source: active = growth inhibition above about 70%; inactive = the rest.

How the values were obtained:
[1] = NCI Yeast Anticancer Drug Screen. Data for the rad50 strain (AID 155);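 note: 0% = growth of vehicle-only cultures of the same strain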; details: S. cerevisiae rad50 strain growth inhibition, stronger effect = higher value
In short: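 Inhibition values express reduced yeast growth in compound-treated cultures relative to vehicle-treated controls.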

[2] = NCI Yeast Anticancer Drug Screen. Data for the mec2-1 strain (AID 157); details: S. cerevisiae mec2-1 strain, stronger effect = higher value
In short: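 Test agents were screened against the mec2-1 yeast strain, with defined DNA repair or cell cycle alteration. Growth was scored as inhibition against vehicle-only controls.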

[3] = NCI Yeast Anticancer Drug Screen. Data for the sgs1 mgt1 strain (AID 161);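 note: 0% = growth of cultures given vehicle only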; details: S. cerevisiae sgs1 mgt1 strain, stronger effect = higher value
In short: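 Mutant yeast exposed to compound; growth scored against vehicle-only wells.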

[4] = NCI Yeast Anticancer Drug Screen. Data for the cln2 rad14 strain (AID 165);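 note: 0% = growth equal to vehicle treated cultures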; details: S. cerevisiae cln2 rad14 strain, stronger effect = higher value
In short: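 Growth of compound-exposed yeast (cln2 rad14 genotype) measured and expressed as inhibition relative to vehicle.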

[5] = NCI Yeast Anticancer Drug Screen. Data for the bub3 strain (AID 167); details: S. cerevisiae bub3 mutant strain, stronger effect = higher value
In short: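 Steps: expose the mutant yeast strain to compound; grow alongside vehicle-treated cultures; measure growth; express inhibition against the vehicle cultures.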

[6] = NCI Yeast Anticancer Drug Screen. Data for the mlh1 rad18 strain (AID 175); details: S. cerevisiae mlh1 rad18 strain growth inhibition, stronger effect = higher value
In short: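 In this whole-cell yeast screen, a strain with altered DNA damage repair is challenged with compound, and its growth is measured against matched vehicle-treated controls.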

[7] = at 5.0 µM (retest, dose inferred, filed as 0.5)
[8] = at 50.0 µM (retest, dose inferred, filed as 5.0)

Measured: growth inhibition

CC[C@H]1CN2CCc3cc(OC)c(OC)cc3[C@@H]2C[C@@H]1C[C@H]1NCCc2cc(OC)c(OC)cc21
inactive: [1]; [7] 0% | [1]; [8] 12% | [1]; at 50.0 µM -7.4% | [2]; [7] -10% | [2]; [8] -2% | [2]; at 50.0 µM -4.65% | [3]; [7] 1% | [3]; [8] 3% | [3]; at 50.0 µM 4% | [4]; [7] 1% | [4]; [8] 17% | [4]; at 50.0 µM 7.5% | [5]; [7] 3% | [5]; [8] 0% | [5]; at 50.0 µM 2.55% | [6]; [7] 1% | [6]; [8] 3% | [6]; at 50.0 µM 8.25%

CN(C)CCOC1OCN(C)CC1(C)C (stereo not given)
inactive: [1]; [7] 0% | [1]; [8] -12% | [1]; at 50.0 µM 4.55% | [2]; [7] 0% | [2]; [8] -7% | [2]; at 50.0 µM 7.2% | [3]; [7] -1% | [3]; [8] -8% | [3]; at 50.0 µM -0.9% | [4]; [7] 1% | [4]; [8] -15% | [4]; at 50.0 µM 36.1% | [5]; [7] -2% | [5]; [8] -3% | [5]; at 50.0 µM -3.75% | [6]; [7] 2% | [6]; [8] -12% | [6]; at 50.0 µM -1.05%

O=c1[nH]c2ccc([N+](=O)[O-])c(Cl)c2c2ccccc12
active: [1]; [7] 74% | [1]; [8] 97% | [2]; [8] 98% | [3]; [8] 98% | [4]; [8] 95% | [5]; [8] 97% | [6]; [7] 70% | [6]; [8] 96%
inactive: [1]; at 50.0 µM 9.1% | [2]; [7] 21% | [2]; at 50.0 µM 12.3% | [3]; [7] 38% | [3]; at 50.0 µM 9% | [4]; [7] 9% | [4]; at 50.0 µM -46.8% | [5]; [7] 19% | [5]; at 50.0 µM 1.05% | [6]; at 50.0 µM 39.9%

C=C1CCC[C@@]2(C)CC[C@@H](/C(C)=C\C=C\C(C)(C)O)C[C@H]12
inactive: [1]; [7] 0% | [1]; [8] 29% | [2]; [7] -1% | [2]; [8] 32% | [3]; [7] 2% | [3]; [8] 56% | [4]; [7] -5% | [4]; [8] 0% | [5]; [7] 2% | [5]; [8] 28% | [6]; [7] -2% | [6]; [8] 53%
active: [1]; at 50.0 µM 83.1% | [2]; at 50.0 µM 92.8% | [3]; at 50.0 µM 92.5% | [4]; at 50.0 µM 91.8% | [5]; at 50.0 µM 91.7% | [6]; at 50.0 µM 88.8%

O=C(NO)Nc1nc(Cl)c(Cl)nc1Cl
active: [1]; [8] 97% | [1]; at 50.0 µM 90% | [2]; [8] 99% | [2]; at 50.0 µM 92.7% | [3]; [8] 99% | [3]; at 50.0 µM 90.2% | [4]; [8] 99% | [4]; at 50.0 µM 83.5% | [5]; [8] 98% | [5]; at 50.0 µM 90.3% | [6]; [8] 99% | [6]; at 50.0 µM 90.3%
inactive: [1]; [7] 16% | [2]; [7] 18% | [3]; [7] 30% | [4]; [7] 2% | [5]; [7] 6% | [6]; [7] 20%

O=C(NC1=Nc2c(ncn2COCCO)S(=O)(=O)[N-]1)c1ccccc1.[Ag+]
active: [1]; [7] 100% | [1]; [8] 99% | [1]; at 50.0 µM 98.3% | [2]; [7] 100% | [2]; [8] 100% | [2]; at 50.0 µM 98.2% | [3]; [7] 99% | [3]; [8] 99% | [3]; at 50.0 µM 98.5% | [4]; [7] 99% | [4]; [8] 99% | [4]; at 50.0 µM 86% | [5]; [7] 100% | [5]; [8] 99% | [5]; at 50.0 µM 98.3% | [6]; [7] 99% | [6]; [8] 99% | [6]; at 50.0 µM 97.3%

O=C(Nc1ccc(Cl)cc1)Nc1nnc2nc(C(C(=O)/C=C/c3ccccc3)c3nc4nnc(NC(=O)Nc5ccc(Cl)cc5)n4[nH]c3=O)c(=O)[nH]n12
inactive: [1]; [7] -8% | [1]; [8] 11% | [1]; at 50.0 µM 48.5% | [2]; [7] -7% | [2]; [8] -3% | [2]; at 50.0 µM 48% | [3]; [7] 4% | [3]; [8] 2% | [3]; at 50.0 µM 46.6% | [4]; [7] -8% | [4]; [8] 2% | [4]; at 50.0 µM 28.6% | [5]; [7] -11% | [5]; [8] 7% | [5]; at 50.0 µM 39.5% | [6]; [7] -6% | [6]; [8] 8% | [6]; at 50.0 µM 63.2%

Cc1ccc([Si](O)(c2ccc(C)cc2)c2ccc(C)cc2)cc1
active: [1]; [7] 85% | [1]; [8] 92% | [1]; at 50.0 µM 95.2% | [2]; [7] 78% | [2]; [8] 94% | [2]; at 50.0 µM 93% | [3]; [7] 71% | [3]; at 50.0 µM 93.5% | [4]; [8] 90% | [4]; at 50.0 µM 93.6% | [5]; [7] 75% | [5]; [8] 92% | [5]; at 50.0 µM 86.3% | [6]; [7] 84% | [6]; [8] 93% | [6]; at 50.0 µM 94.4%
inactive: [3]; [8] -27% | [4]; [7] 67%

O=C(Cc1nc2ccccc2s1)Nc1cccc(C(F)(F)F)c1
inactive: [1]; [7] 41% | [2]; [7] 39% | [3]; [7] 54% | [4]; [7] 32% | [5]; [7] 35% | [6]; [7] 64%
active: [1]; [8] 98% | [1]; at 50.0 µM 92.2% | [2]; [8] 100% | [2]; at 50.0 µM 93.7% | [3]; [8] 99% | [3]; at 50.0 µM 94.7% | [4]; [8] 98% | [4]; at 50.0 µM 92.6% | [5]; [8] 99% | [5]; at 50.0 µM 92.4% | [6]; [8] 99% | [6]; at 50.0 µM 93%

CC(=O)OCc1cc(=O)n(C)c2c3c4c(cc12)c(C)cc(=O)n4CO3
inactive: [2]; [7] 69%
active: [1]; [7] 87% | [1]; [8] 99% | [1]; at 50.0 µM 85.6% | [2]; [8] 99% | [2]; at 50.0 µM 88.5% | [3]; [7] 83% | [3]; [8] 99% | [3]; at 50.0 µM 91.2% | [4]; [7] 79% | [4]; [8] 97% | [4]; at 50.0 µM 87.4% | [5]; [7] 86% | [5]; [8] 97% | [5]; at 50.0 µM 83.8% | [6]; [7] 91% | [6]; [8] 99% | [6]; at 50.0 µM 89.9%
